The sequences below were run against ZNF653 (assay: pooled miR-30 sensor sort-seq; sequence = guide strand). Conditions: shRNA.
Further: reference of the scale not given here.

Sequence | sensor-assay potency score (higher = more potent)
TTCTTCCTCTTGAAGGACTTGC | -0.65
TTCCTCTTGAAGGACTTGCCGC | -0.882
ATGATGGCTGACATGTCGCTGC | -0.928
TTGACGTGGTTCTGGAAGCTGC | -0.877
ATAAATAGAACTTCTTGCCACA | -0.586
TAGCAAGCACAGGTCCTCCTTC | -0.219
TTGGCGTCGCTCCAGCCGCTGC | -1.56
TGACATGTCGCTGCCGTCCAGC | -1.21
TTGTACTGCACCTCCGCAGTGT | -0.237

Each sequence was assayed against ZNF654 in the same assay as above. Conditions: shRNA.

Sequence | sensor-assay potency score (higher = more potent)
TTTGCTAGTAGAAACTGGCAGA | -0.0895
TTCTTGTGGTACAACACTGGGC | -0.302
TATCTTGATCAGAACAGGCATC | -0.711
TTGATTTGCTAGTAGAAACTGG | 0.3
TTACACATGCAAAACTGCCTTT | 0.225
TGAGTCTGTCTGAACATCCCAA | -0.147
TAAATATCCGGACACAACCAAG | -1.3
TTCTGAACTAAACTGTCTGTTT | 0.135
TTGTCGCACATTTAAATCGGTT | -1.07
TAAAGTTTCCTTCTTGATCTGT | 0.508
TTGAGCTGCAGCAATTTGCTGC | 0.117
TAGGATTTGAGTCTGTCTGAAC | -1.01

What follows are sequences tested against ZNF674 in the same assay as above. Conditions: shRNA.

Sequence | sensor-assay potency score (higher = more potent)
TACATTCTTGACCACTTTCATC | -1.6
TTGATGAGAGTTGACTTCCTAC | -0.0843
TATCTGCTCGTCAACTTCCCAG | -1.05
TACAGAAACAAAGTCTGTGTTG | -0.525
TTGACCACTTTCATCCTTCAGT | 0.00879
TTCTTGACCACTTTCATCCTTC | 0.42
TTTACAGAAACAAAGTCTGTGT | -0.0841
TTTTACAGAAACAAAGTCTGTG | 0.624
TTCTACATATTTTACATTCTTG | -0.737
TTGGACATTTGTCACATACAAA | -1.79
TTTACTACACTCATAAATGTTC | -0.591
TTTTACATTCTTGACCACTTTC | -0.602

What follows are sequences tested against ZNF708 in the same assay as above. Conditions: shRNA.

Sequence | sensor-assay potency score (higher = more potent)
TTATCTTATGATTCGTAAGGTT | -0.564
TTTTCTAGTAAGAATTATCTTA | -0.389
TTTCTTGTGATTAGTAAGGTTT | -0.453
TTTGTCACACTGAACTATTTTG | -1.74
TTTCTAGTAAGAATTATCTTAC | -0.946
TTATCTTATGTCTCTTTGCATT | -1.42
TACTGTGATGTCTTCCAGCTTT | -0.106

Source: the OligoGym collection
